Measured values from the supplement of paper PMC10849652.
Of roughly 8,800 targets only a part is listed; those with a hit were picked by preference. About 0.5% of all pairs of compound and target were hits. Values without a mark were called inactive.

Compound: Cc1cc(Nc2cc(N3CCN(C)CC3)nc(Sc3ccc(NC(=O)C4CC4)cc3)n2)n[nH]1 [tozasertib]
Assay: log2 fold change, soluble protein after heating vs DMSO (PISA); higher = thermal stabilisation; K562 lysate, 10 uM; active = over 0.2 and 3.5 SD of the protein, either way, in both replicates (recomputed)
Outline: (§1)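 The values are log-two fold changes in thermal stability compared with solvent controls and come from duplicates. They were obtained by TMTpro 16plex LC-MS/MS, with channel sums equalised, on the supernatant after 21,000xg for 90 min. That supernatant came from crude K562 extract at 1 mg/mL protein treated with 10 μM compound for 30 min, heated for 3 min across 48°C-58°C, pooled and brought to 0.5% NP-40 at 4°C.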

UniProt Q6P1M9, sequence (Q6P1M9 whole entry, looked up): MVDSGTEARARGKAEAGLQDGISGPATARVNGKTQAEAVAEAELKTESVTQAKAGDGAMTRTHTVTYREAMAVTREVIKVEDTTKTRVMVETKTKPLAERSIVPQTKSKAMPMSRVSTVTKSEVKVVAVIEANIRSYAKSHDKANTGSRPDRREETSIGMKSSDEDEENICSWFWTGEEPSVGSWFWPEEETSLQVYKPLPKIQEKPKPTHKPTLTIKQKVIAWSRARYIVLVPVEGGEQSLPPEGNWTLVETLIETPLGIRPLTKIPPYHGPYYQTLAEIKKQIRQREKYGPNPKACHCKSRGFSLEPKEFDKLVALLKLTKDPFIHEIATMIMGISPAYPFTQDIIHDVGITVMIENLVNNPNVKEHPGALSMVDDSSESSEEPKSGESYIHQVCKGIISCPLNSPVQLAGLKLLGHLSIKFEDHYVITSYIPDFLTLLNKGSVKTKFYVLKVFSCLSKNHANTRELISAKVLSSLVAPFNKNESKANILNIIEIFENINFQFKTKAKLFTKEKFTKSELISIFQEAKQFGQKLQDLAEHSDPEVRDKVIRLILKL
UniProt Q8N302, sequence (Q8N302 whole entry, looked up): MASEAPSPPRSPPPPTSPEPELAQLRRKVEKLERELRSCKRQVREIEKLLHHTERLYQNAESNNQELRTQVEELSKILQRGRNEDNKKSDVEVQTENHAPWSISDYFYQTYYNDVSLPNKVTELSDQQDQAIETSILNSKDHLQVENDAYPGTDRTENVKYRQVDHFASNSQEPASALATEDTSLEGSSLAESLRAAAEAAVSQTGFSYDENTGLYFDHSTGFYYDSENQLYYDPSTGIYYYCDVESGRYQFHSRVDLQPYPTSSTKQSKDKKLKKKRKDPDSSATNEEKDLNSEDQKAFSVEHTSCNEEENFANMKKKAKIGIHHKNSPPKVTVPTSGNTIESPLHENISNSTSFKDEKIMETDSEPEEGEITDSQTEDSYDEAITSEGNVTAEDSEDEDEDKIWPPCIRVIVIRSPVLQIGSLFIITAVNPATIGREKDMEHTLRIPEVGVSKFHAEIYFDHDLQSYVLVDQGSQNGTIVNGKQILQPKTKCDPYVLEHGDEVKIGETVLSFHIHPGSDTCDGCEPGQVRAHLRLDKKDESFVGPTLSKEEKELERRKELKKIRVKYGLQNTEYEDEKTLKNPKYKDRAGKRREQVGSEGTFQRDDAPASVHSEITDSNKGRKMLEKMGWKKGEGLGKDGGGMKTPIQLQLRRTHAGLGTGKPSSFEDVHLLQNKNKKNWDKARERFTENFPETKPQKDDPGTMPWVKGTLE
UniProt Q9BT30, sequence (Q9BT30 whole entry, looked up): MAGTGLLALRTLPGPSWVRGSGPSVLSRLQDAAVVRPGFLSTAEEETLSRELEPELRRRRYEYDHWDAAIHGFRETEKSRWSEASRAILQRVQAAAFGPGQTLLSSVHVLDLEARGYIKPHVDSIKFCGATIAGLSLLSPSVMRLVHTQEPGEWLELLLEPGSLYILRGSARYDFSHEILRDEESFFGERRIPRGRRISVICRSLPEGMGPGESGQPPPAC
UniProt P14621, sequence (P14621 whole entry, looked up): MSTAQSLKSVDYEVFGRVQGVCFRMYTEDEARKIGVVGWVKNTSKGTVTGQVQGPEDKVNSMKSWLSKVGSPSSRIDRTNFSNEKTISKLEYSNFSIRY
UniProt P35611, sequence (P35611 whole entry, looked up): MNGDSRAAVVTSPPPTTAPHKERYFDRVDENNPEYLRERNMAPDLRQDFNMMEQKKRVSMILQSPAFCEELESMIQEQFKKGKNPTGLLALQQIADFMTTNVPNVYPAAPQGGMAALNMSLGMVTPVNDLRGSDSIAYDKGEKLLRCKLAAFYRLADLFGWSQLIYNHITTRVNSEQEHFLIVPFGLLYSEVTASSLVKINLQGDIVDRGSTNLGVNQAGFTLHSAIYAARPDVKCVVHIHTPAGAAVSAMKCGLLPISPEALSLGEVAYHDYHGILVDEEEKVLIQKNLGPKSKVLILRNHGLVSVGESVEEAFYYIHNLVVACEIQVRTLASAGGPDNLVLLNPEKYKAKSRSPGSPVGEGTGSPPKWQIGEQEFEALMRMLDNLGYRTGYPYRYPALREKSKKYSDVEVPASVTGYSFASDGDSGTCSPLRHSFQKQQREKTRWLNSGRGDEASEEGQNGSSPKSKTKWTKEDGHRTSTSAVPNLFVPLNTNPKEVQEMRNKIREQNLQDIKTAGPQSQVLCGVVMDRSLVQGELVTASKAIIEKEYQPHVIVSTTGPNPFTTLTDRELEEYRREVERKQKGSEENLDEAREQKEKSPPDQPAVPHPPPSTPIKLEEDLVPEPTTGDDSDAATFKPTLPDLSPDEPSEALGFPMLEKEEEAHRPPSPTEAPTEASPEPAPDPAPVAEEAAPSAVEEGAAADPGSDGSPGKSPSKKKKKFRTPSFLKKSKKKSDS
UniProt P27216, sequence (P27216 whole entry, looked up): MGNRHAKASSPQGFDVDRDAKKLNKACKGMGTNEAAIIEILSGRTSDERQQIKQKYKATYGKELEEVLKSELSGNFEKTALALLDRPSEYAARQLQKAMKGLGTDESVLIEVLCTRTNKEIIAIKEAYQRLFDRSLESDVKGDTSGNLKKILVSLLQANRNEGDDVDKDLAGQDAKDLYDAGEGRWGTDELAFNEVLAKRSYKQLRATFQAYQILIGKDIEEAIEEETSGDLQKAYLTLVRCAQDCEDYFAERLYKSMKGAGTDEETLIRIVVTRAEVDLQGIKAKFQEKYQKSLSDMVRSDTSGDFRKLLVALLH
UniProt Q99758, sequence (Q99758 whole entry, looked up): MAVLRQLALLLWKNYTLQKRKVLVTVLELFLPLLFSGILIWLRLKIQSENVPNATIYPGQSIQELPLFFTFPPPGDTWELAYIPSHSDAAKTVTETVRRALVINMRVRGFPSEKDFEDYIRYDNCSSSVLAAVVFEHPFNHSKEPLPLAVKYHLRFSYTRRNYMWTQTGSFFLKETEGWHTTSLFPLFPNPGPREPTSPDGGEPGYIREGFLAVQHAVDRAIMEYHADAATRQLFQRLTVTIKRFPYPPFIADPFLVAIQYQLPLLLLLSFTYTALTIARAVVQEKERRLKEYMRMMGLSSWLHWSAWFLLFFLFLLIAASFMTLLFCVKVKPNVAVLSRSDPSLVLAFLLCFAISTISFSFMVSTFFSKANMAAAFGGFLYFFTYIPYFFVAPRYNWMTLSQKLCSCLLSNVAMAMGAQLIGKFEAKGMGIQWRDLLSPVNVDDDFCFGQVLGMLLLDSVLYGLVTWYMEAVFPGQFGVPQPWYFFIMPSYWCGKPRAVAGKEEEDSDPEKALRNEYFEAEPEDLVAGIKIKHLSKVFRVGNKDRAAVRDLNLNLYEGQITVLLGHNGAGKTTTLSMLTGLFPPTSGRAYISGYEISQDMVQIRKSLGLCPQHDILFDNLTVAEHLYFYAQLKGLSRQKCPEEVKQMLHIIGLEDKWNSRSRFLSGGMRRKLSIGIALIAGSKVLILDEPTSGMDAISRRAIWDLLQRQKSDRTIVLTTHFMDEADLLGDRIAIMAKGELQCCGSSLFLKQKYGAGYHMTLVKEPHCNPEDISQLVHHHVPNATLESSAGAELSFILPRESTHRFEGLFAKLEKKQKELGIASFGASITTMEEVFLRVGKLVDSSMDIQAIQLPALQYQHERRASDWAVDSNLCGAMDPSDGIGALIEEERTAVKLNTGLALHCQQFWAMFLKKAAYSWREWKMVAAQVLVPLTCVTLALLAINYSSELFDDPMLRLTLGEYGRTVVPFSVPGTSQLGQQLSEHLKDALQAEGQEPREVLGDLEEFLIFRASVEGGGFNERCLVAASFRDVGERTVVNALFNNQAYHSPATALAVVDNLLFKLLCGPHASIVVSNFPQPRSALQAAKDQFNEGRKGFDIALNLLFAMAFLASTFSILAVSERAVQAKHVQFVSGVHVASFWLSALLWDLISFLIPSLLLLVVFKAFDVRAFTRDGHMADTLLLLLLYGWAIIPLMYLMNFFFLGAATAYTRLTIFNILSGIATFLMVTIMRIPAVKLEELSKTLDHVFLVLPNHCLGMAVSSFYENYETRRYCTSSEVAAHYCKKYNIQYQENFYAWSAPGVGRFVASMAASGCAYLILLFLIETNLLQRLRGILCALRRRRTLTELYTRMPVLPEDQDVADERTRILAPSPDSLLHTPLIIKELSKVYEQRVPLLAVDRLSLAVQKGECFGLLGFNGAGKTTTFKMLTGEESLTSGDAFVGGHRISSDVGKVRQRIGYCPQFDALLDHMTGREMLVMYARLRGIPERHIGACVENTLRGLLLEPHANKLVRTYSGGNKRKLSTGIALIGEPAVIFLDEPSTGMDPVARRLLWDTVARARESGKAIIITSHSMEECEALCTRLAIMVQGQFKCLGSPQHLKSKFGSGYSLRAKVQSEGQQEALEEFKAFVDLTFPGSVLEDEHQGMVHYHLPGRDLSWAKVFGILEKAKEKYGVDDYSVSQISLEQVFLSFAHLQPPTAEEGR
UniProt Q9NXR5, sequence (Q9NXR5 whole entry, looked up): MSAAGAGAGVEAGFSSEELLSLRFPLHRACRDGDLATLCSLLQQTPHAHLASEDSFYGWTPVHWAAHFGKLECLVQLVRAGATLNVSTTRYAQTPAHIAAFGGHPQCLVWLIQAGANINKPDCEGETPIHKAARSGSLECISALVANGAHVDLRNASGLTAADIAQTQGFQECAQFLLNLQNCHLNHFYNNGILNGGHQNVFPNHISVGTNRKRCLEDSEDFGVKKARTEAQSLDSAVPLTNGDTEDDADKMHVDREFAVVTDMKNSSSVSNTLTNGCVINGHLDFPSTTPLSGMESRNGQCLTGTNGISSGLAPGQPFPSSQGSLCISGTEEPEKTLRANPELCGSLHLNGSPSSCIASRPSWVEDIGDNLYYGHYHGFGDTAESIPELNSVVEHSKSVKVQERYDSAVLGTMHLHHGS
UniProt Q9P1F3, sequence (Q9P1F3 whole entry, looked up): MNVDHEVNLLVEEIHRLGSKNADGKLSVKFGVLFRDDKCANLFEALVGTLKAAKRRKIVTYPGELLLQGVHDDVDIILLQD

Target | log2 fold change
ACIN1 (UniProt E7EQT4) | 0
ANKRD40 (UniProt Q6AI12) | 0.249
ADD1 isoform 4 (UniProt P35611) | -0.044
ALKBH1 (UniProt Q13686) | 0.09
ANP32E isoform 3 (UniProt Q9BTT0) | 0.165
ALG3 (UniProt Q92685) | -0.04
AGPAT2 (UniProt O15120) | 0.048
ADAM17 (UniProt P78536) | -0.015
ABCA3 (UniProt Q99758) | -0.16
ARHGEF2 (UniProt V9GYF0) | 0.041
ABI1 isoform 6 (UniProt Q8IZP0) | -0.061
AGGF1 (UniProt Q8N302) | 0.04
ACTG1 (UniProt K7EM38) | 0.207
ACLY isoform 2 (UniProt P53396) | 0.055
ANKRD44 isoform 2 (UniProt Q8N8A2) | 0.12
ABCC5 (UniProt O15440) | -0.016
ANKRD30B (UniProt Q9BXX2) | -0.005
ANXA5 (UniProt P08758) | 0.019
ALKBH7 (UniProt Q9BT30) | -0.045
ARMCX5 (UniProt Q6P1M9) | 0.032

Compound: Cc1ccc(-n2nc(C(C)(C)C)cc2NC(=O)Nc2ccc(OCCN3CCOCC3)c3ccccc23)cc1 [doramapimod]
Assay: as above
Outline: as §1

Target | log2 fold change
AIMP2 isoform 2 (UniProt Q13155) | -0.019
ALDH18A1 isoform 2 (UniProt P54886) | -0.134
ACIN1 (UniProt E7EQT4) | 0.068
ANKRD40 (UniProt Q6AI12) | -0.027
ABRACL (UniProt Q9P1F3) | -0.014
ANKRD10 (UniProt Q9NXR5) | -0.079
ALDH3A1 (UniProt P30838) | 0.015
ANXA2 (UniProt H0YL33) | 0.017
ALG3 (UniProt Q92685) | 0.037
AGPAT2 (UniProt O15120) | 0.1
ADAM17 (UniProt P78536) | -0.06
ABCA3 (UniProt Q99758) | 0.203
ARL13B (UniProt Q3SXY8) | -0.068
ACYP2 (UniProt P14621) | -0.024
AGGF1 (UniProt Q8N302) | -0.011
AMDHD2 (UniProt Q9Y303) | 0.057
ACLY isoform 2 (UniProt P53396) | -0.119
ABCC5 (UniProt O15440) | 0.081
ANXA5 (UniProt P08758) | 0.015
ANXA13 isoform 2 (UniProt P27216) | 0.038
ALKBH7 (UniProt Q9BT30) | -0.062

Compound: Cc1ccc(NC(=O)c2ccc(CN3CC[C@H](N(C)C)C3)c(C(F)(F)F)c2)cc1Nc1nccc(-c2cncnc2)n1 [bafetinib]
Assay: as above
Outline: as §1

Target | log2 fold change
AIMP2 isoform 2 (UniProt Q13155) | -0.082
ACIN1 (UniProt E7EQT4) | -0.063
ANKRD40 (UniProt Q6AI12) | -0.149
ABRACL (UniProt Q9P1F3) | 0.09
ADD1 isoform 4 (UniProt P35611) | 0.097
ANKRD10 (UniProt Q9NXR5) | -0.112
ACVR1 (UniProt Q04771) | 0.007
ANP32E isoform 3 (UniProt Q9BTT0) | -0.14
ANXA2 (UniProt H0YL33) | 0.031
ALG3 (UniProt Q92685) | -0.061
ADAM17 (UniProt P78536) | 0.019
ABCA3 (UniProt Q99758) | -0.006
ARL13B (UniProt Q3SXY8) | 0.025
ADK, A0A5F9ZH76 | 0.147
ACYP2 (UniProt P14621) | -0.002
AGGF1 (UniProt Q8N302) | 0.047
ACLY isoform 2 (UniProt P53396) | 0.004
ANKRD44 isoform 2 (UniProt Q8N8A2) | -0.405
ABCC5 (UniProt O15440) | -0.117
ANKRD30B (UniProt Q9BXX2) | -0.163
ANXA5 (UniProt P08758) | -0.018
ANXA13 isoform 2 (UniProt P27216) | -0.195
ARMCX5 (UniProt Q6P1M9) | -0.104

Compound: Cc1cccc(CC(=O)N2CCc3c2ccc(-c2cn(C)c4ncnc(N)c24)c3F)n1
Assay: as above
Outline: as §1

Target | log2 fold change
ACIN1 (UniProt E7EQT4) | 0.032
ANKRD40 (UniProt Q6AI12) | -0.067
ABRACL (UniProt Q9P1F3) | -0.047
ADD1 isoform 4 (UniProt P35611) | 0.563
ANKRD10 (UniProt Q9NXR5) | 0.007
ACVR1 (UniProt Q04771) | -0.294
ALDH3A1 (UniProt P30838) | 0.586
ALKBH1 (UniProt Q13686) | 0.048
ANP32E isoform 3 (UniProt Q9BTT0) | 0.439
ANXA2 (UniProt H0YL33) | -0.054
ACAT1, A0A5F9ZHJ0 | 0.208
ALG3 (UniProt Q92685) | 0.261
AGPAT2 (UniProt O15120) | 0.021
ALG13 isoform 2 (UniProt Q9NP73) | 0.106
ADAM17 (UniProt P78536) | 0.099
ABCA3 (UniProt Q99758) | -0.075
ARL13B (UniProt Q3SXY8) | -0.217
ACYP2 (UniProt P14621) | -0.105
AGGF1 (UniProt Q8N302) | 0.268
AMDHD2 (UniProt Q9Y303) | 0.065
ACLY isoform 2 (UniProt P53396) | 0.277
ANKRD44 isoform 2 (UniProt Q8N8A2) | 0.766 (active)
ABCC5 (UniProt O15440) | 0.045
ANKRD30B (UniProt Q9BXX2) | 0.397
AP3D1 isoform 2 (UniProt O14617) | -0.084
ANXA5 (UniProt P08758) | -0.065
ANXA13 isoform 2 (UniProt P27216) | 0.284
ABL1 isoform 2 (UniProt P00519) | -0.048
ALKBH7 (UniProt Q9BT30) | 0.187
ARMCX5 (UniProt Q6P1M9) | 0.078
